In the library only some 4.3% were active in any assay of this set; here they are far more common.
GRIN3A LBD mod – modulates the human NR3A ligand-binding domain. NR3A LBD differential scanning fluorimetry, Tm shift; 0% = protein alone, 100% = glycine-bound protein. Tm shift relative to glycine control, % at 25 µM. actives 2.5% (n = 340,000). AID 1259313;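 active = melting temperature shift of at least 10% of the positive control shift, at one fixed dose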
rCAG RNA binder – r(CAG) repeat RNA binding; TO-PRO-1 dye displacement fluorescence; inhibition, % at 3 µM; actives 1.3% (n = 370,000); AID 651821;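 active = inhibition above the plate cutoff, the mean of all test compounds on that plate plus 3 SD, cut at about 35% in these data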;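 note: higher means more dye released from RNA so lower well fluorescence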
NadD inh – blocks S. aureus nicotinate mononucleotide adenylyltransferase; purified NadD enzyme, colorimetric absorbance read-out; inhibition, % at 20 µM; actives 0.78% (n = 360,000); in the data active = inhibition above about 26%
FAS TE block – FAS thioesterase (human) inhibition; recombinant FAS-TE, OMFH fluorogenic substrate, fluorescence endpoint; inhibition, % at 15 µM; actives 0.67% (n = 360,000); AID 602261;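 active = compounds whose normalised, plate-corrected inhibition of enzyme fluorescence in the single-dose primary screen is 50% or more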
Target sequence (P49327 whole entry, looked up): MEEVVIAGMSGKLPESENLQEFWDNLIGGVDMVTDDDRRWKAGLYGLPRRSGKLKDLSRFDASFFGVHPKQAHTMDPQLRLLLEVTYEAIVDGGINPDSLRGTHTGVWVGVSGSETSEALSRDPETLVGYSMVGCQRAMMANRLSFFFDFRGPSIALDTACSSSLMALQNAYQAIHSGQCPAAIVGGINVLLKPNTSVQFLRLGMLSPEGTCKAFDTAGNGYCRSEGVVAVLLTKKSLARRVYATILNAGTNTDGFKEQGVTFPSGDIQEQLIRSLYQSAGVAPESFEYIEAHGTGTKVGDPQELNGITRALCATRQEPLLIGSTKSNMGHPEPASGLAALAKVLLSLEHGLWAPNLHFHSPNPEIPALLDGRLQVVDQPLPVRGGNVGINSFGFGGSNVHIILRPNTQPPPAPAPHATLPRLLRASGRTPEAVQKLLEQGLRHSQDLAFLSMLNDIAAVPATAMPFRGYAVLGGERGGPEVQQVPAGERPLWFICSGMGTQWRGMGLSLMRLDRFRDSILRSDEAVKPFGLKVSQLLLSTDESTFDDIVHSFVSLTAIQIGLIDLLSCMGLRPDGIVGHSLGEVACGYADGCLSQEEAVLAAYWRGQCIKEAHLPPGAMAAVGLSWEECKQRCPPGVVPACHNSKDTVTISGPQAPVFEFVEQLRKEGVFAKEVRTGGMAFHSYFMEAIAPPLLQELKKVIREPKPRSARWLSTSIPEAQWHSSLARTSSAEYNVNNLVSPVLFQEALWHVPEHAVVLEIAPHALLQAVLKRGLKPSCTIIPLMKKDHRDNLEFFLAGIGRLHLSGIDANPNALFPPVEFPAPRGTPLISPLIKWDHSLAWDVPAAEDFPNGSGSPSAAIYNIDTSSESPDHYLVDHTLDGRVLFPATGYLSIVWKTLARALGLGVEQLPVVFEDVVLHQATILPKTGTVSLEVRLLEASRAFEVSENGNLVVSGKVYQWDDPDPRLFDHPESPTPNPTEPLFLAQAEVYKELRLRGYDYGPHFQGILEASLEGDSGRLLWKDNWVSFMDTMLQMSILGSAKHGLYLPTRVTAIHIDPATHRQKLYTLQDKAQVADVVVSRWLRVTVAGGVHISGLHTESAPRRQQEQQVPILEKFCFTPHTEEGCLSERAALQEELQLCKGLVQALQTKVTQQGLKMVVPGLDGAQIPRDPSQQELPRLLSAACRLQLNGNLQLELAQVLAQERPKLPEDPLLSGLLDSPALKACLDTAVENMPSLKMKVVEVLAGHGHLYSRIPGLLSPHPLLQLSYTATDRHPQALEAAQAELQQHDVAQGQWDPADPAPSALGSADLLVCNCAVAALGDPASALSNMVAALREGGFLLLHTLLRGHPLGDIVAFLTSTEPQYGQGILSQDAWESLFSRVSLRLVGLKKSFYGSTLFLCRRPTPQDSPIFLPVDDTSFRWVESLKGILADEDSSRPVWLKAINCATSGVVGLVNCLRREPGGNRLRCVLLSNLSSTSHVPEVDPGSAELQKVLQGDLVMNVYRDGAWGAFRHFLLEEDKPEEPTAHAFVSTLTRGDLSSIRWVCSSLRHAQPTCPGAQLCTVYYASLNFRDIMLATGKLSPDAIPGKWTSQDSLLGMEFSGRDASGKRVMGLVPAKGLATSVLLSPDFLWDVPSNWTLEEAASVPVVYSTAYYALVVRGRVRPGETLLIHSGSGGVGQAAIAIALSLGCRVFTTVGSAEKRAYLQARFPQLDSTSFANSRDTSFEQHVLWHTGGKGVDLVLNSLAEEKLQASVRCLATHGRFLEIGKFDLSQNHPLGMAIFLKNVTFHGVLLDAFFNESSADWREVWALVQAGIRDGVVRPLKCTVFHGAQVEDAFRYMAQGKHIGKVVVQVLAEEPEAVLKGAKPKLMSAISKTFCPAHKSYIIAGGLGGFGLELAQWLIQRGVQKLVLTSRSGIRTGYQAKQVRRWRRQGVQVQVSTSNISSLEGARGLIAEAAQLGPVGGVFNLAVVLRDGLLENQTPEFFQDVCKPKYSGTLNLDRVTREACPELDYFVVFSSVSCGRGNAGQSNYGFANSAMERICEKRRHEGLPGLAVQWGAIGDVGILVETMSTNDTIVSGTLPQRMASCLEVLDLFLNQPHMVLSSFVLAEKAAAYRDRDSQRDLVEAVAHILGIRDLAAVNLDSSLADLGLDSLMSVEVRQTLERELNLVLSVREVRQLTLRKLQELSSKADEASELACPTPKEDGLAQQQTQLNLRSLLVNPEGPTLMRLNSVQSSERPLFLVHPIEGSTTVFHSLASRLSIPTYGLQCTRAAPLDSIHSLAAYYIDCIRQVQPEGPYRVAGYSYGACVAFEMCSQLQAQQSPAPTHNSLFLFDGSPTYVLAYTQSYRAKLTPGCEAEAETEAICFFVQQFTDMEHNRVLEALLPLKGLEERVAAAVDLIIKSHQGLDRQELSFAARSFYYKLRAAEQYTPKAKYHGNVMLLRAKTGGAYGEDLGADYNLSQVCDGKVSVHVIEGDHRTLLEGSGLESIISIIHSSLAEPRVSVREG
Each line names hits and unclear results; the compound was inactive in the other large screens.

C/C(CC1CC(C)OC1=O)=N\NC(N)=S (centres undefined)	none
CCOc1cc(/C=C2\C(=O)N(c3nc(-c4ccc(Br)cc4)cs3)N=C2c2ccccc2)ccc1O	GRIN3A LBD mod 16, NadD inh 77 (no result: rCAG RNA binder)
C=CCOc1ccc(/C=C/C(=O)Nc2ccc(C(=O)NC)cc2)cc1	GRIN3A LBD mod 24
COc1ccc(C(CC(=O)N2CCCC(C)C2)c2c(OC)cc(OC)c3c(-c4ccccc4)cc(=O)oc23)cc1 (centres undefined)	GRIN3A LBD mod 16
Cc1ccc(NC(=O)Cc2noc3ccccc23)cc1	none
Cc1ccc(S(=O)(=O)N2[C@@H](c3ccccc3F)C(C(=O)O)=CC[C@H]2c2cccc(C)c2)cc1	none
COC(=O)[C@H](C(C)C)N(CCc1cn(Cc2ccccc2)nn1)S(=O)(=O)c1ccccc1Br	none (no result: GRIN3A LBD mod, NadD inh, FAS TE block)
COc1ccc(NC(=O)CN(C)C(=O)c2cn(-c3ccccc3)nc2-c2ccc(F)cc2)cc1	none
Nc1n[nH]c(N)c1N=Nc1cccc(C(F)(F)F)c1	GRIN3A LBD mod 20
COc1ccc(NCC(O)Cn2cnc3c2c(=O)n(C)c(=O)n3C)cc1 (centres undefined)	none
COCCCNC(=O)C[C@H]1C[C@@]2(C(=O)OC)C(=C[C@H](COCc3ccccc3)O[C@@H]2C)N(Cc2ccco2)C1=O	none (no result: GRIN3A LBD mod, NadD inh, FAS TE block)
CCCC(Oc1ccc(Br)cc1)c1nc2c3cc(OC)c(OC)cc3nc(=S)n2[nH]1 (centres undefined)	GRIN3A LBD mod 16.1
Cc1ccc2nc(SCc3ccc([N+](=O)[O-])cc3)nc(C)c2c1	GRIN3A LBD mod 13
CC(C)Nc1nc2ccccc2c(=O)[nH]1	none
CC(NC(=O)COC(=O)c1ccc2c(c1)S(=O)(=O)N=C1CCCCCN12)C12CC3CC(CC(C3)C1)C2 (centres undefined)	GRIN3A LBD mod 18.3
Cc1ccc2nc(CSc3nc(C)ccc3C#N)[nH]c2c1	GRIN3A LBD mod 29
O=C(Nc1ccc2oc(-c3ccncc3)nc2c1)c1cccs1	GRIN3A LBD mod 33
Cc1cc([N+](=O)[O-])ccc1P(=O)(O)c1ccc([N+](=O)[O-])cc1C	GRIN3A LBD mod 15.4
COCC#Cc1ccc(CC[C@H]2O[C@H]3CC[C@@H](CO)O[C@H]3C[C@H]2n2cc(C(C)(C)O)nn2)cc1	none (no result: GRIN3A LBD mod, NadD inh, FAS TE block)
Cc1ccc(CNC(=O)CCS(=O)(=O)c2cc3c(cc2Br)CCN3C(=O)C2CC2)o1	none (no result: GRIN3A LBD mod, NadD inh, FAS TE block)
N#C/C(=C/c1cccn1-c1cccc(C(=O)O)c1)c1ccc(F)cc1	rCAG RNA binder 50
Cc1cccc(C)c1OCC(=O)OC/C(O)=C(\C#N)c1nc2ccccc2[nH]1	none
COC(=O)[C@]12C[C@H](CC(=O)N3CCCC3)C(=O)N(CCc3ccc(OC)c(OC)c3)C1=C[C@H](C(C)C)O[C@@H]2C1CC1	none (no result: GRIN3A LBD mod, NadD inh, FAS TE block)
CCN(c1ccccc1)S(=O)(=O)c1nnc(NC(=O)c2ccco2)s1	none
N#CC1CC(c2ccccc2)Nc2cc(Cl)ccc2N1 (centres undefined)	GRIN3A LBD mod 14
O=C(Nc1ccccc1)Nc1cccc(-c2cn3cccnc3n2)c1	GRIN3A LBD mod 13
O=C(Nc1ccc(F)cc1F)Nc1csc2ccccc12	GRIN3A LBD mod 15
Cn1c(=O)c2c(ncn2CC(O)CNc2ccc(Br)cc2)n(C)c1=O (centres undefined)	GRIN3A LBD mod 23
COc1cccc(CNS(=O)(=O)c2ccccc2Br)c1	none (no result: GRIN3A LBD mod, NadD inh, FAS TE block)
CCn1ccnc1CN(C)Cc1cn(-c2ccc(C)cc2)nc1-c1cccc(C)c1	GRIN3A LBD mod 24
Cc1ccccc1C(=O)n1ccc2ccc(-c3ccc4ccn(Cc5ccccc5)c4c3)cc21	none (no result: GRIN3A LBD mod, NadD inh, FAS TE block)
O=C(Nc1ccc(Cl)c(Cl)c1)O/N=C/c1ccncc1	GRIN3A LBD mod 29.1
Cc1ccccc1S(=O)(=O)N1C[C@@H]2C(C(=O)C[C@@H]3C(=O)N(C)C(=O)[C@@H]32)[C@@H]1c1ccc(Cl)cc1 (some centres undefined)	none (no result: GRIN3A LBD mod, NadD inh, FAS TE block)
Cc1ccc(NC(=O)Cc2ccc(OC(F)F)cc2)c(S(=O)(=O)N2CCOCC2)c1	none (no result: GRIN3A LBD mod, NadD inh, FAS TE block)
O=C1OCCN1C(=O)[C@H]1[C@H](c2ccc([N+](=O)[O-])cc2)C(c2cccc(Cl)c2)=NN1c1ccccc1	GRIN3A LBD mod 13.4, FAS TE block 89.3
CC(=O)Nc1ccc(S(=O)(=O)Nc2nc3ccccc3nc2-n2ccc(=NC(=O)c3ccccc3)cc2)cc1	GRIN3A LBD mod 25
Nc1[nH]c(C(=O)c2ccccc2)c(-c2ccc(Cl)c(F)c2)c1C(=O)c1c[nH]c2ccccc12	none (no result: GRIN3A LBD mod, NadD inh, FAS TE block)
O=C(Cn1cnc2ccccc2c1=O)N1CCN(C(=O)C2CCCO2)CC1 (centres undefined)	none (no result: GRIN3A LBD mod, NadD inh, FAS TE block)
COc1ccc(C(=O)/C=C2/Sc3cc4c(cc3N2C)OCO4)cc1	none
CSC1=NSC2=NC(=O)/C(=C/c3coc4ccccc4c3=O)C(=N)N12	GRIN3A LBD mod 10.8
O=C(N=Nc1c(O)[nH]c2ccc(Br)cc12)c1cc(-c2cccc3ccccc23)n[nH]1	GRIN3A LBD mod 15.7, NadD inh 38.8
CCC(c1ccccc1)c1nc(-c2cccnc2)no1 (centres undefined)	GRIN3A LBD mod 12
N#Cc1c(Cl)nc(-c2ccncc2)nc1-c1ccccc1	GRIN3A LBD mod 11
O=C(NCCc1ccccc1)OCc1cn(-c2ccc(F)cc2)nn1	none (no result: GRIN3A LBD mod, NadD inh, FAS TE block)
CC1CCC2(CCC(=O)N2CCCOC(=O)Nc2cccc(C(F)(F)F)c2)CC1 (centres undefined)	none (no result: GRIN3A LBD mod, NadD inh, FAS TE block)
CCOC(=O)c1cnc2c(ccc3ccccc32)c1Cl	none
Cc1ccc(N(CC(=O)Nc2ccc(-c3nc4ccc(C)cc4s3)cc2)S(C)(=O)=O)cc1	none
CCCCCn1nnnc1C1(C)CCSCC(=O)N1Cc1ccco1 (centres undefined)	none (no result: GRIN3A LBD mod, NadD inh, FAS TE block)
Nc1ccc(-c2cc(-c3ccc(N)cc3)nc(-c3ccccc3)n2)cc1	GRIN3A LBD mod 25
COc1ccc(Oc2ccc(N/C=C3/CCCC3=O)cc2)cc1	GRIN3A LBD mod 17
Cn1c(SCC(=O)N2c3ccccc3Sc3ccc(Cl)cc32)nnc1-c1ccco1	GRIN3A LBD mod 11
CC[C@@H]1C(c2ccc(F)cc2)=NN(c2ccccc2)[C@H]1C(=O)N1CCOC1=O	none
CC(COc1cccc(OC(F)(F)F)c1)CN1CCC(C(O)(c2ccccc2)c2ccccc2)CC1 (centres undefined)	none (no result: GRIN3A LBD mod, NadD inh, FAS TE block)
Cc1ccc(NC(=O)CN2C(=O)S/C(=C\c3cc(Cl)c(OCC(=O)O)c(Cl)c3)C2=O)cc1	NadD inh 28
C#CCOCCOCCOCCNc1nc(N2CCN(C(=O)CCCCCCCCCCNC(=O)Cn3cc(C[C@@H](C)O)nn3)CC2)nc(N2CCN(C(=O)CCCCCCCCCCNC(=O)[C@@H]([C@H](C)CC)n3cc(CCCCCN)nn3)CC2)n1	NadD inh 33.5 (no result: rCAG RNA binder)
COc1cccc(C(=O)/C=C/Nc2ccc(S(=O)(=O)Nc3nc(C)cc(C)n3)cc2)c1	none
COc1ccc(NC(=O)CN2C(=O)S/C(=C/c3cccn3-c3ccc(C(=O)O)cc3)C2=O)cc1	none (no result: GRIN3A LBD mod)
O=C(COc1ccc2c(c1)oc(=O)c1ccccc12)N[C@@H](Cc1ccccc1)C(=O)O	none
COc1ccc(S(=O)(=O)N(C)C[C@H]2Oc3ccc(NC(=O)Nc4ccc(C(F)(F)F)cc4)cc3C(=O)N([C@H](C)CO)C[C@@H]2C)cc1	GRIN3A LBD mod 22
O=C(c1ccc(F)cc1Cl)N(Cc1ccccn1)CC1CCCO1 (centres undefined)	none (no result: GRIN3A LBD mod, NadD inh, FAS TE block)
O=S1(=O)c2c(cccc2N2CCC[C@@H]2CO)OCCCN1C1CC1	none (no result: GRIN3A LBD mod, NadD inh, FAS TE block)
CN(CCO)c1ccc2c(c1)Oc1ccccc1CN(Cc1cn(Cc3ccccc3C(F)(F)F)nn1)S2(=O)=O	none (no result: GRIN3A LBD mod, NadD inh, FAS TE block)
CNc1ccc(Br)cc(C(=O)/C=C/c2ccc(OC)cc2OC)c1=O	none
COc1ccc(-c2cnnc(N/N=C/c3ccc(-c4ccc([N+](=O)[O-])cc4)o3)n2)cc1	GRIN3A LBD mod 19
COc1nc(OC)nc(N2CCC(C(=O)NCc3ccccc3OC)CC2)n1	none (no result: GRIN3A LBD mod, NadD inh, FAS TE block)
